Experimental data from PubChem BioAssay (NCATS).
“And” between values parts separate entries of the source, which are not always exact repeats. Equal entries are not always repeated. Results filed as inconclusive are left out. The source made the active and inactive calls. Unless noted, the call rests on the fitted dose curve; in most records, active means well fitted curve in the direction sought with a large enough effect; inconclusive means small, poorly fitted or top-dose-only effect, or another doubt; inactive means no such curve, though single readings can be large; an effect the other way counts as inactive or inconclusive.

What was measured:
[1] = qHTS to identify inhibitors of the type 1 interferon - major histocompatibility complex class I in skeletal muscle: primary screen against the NCATS Pharmaceutical Collection (AID 1347407);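 further: luminescence of HiBiT knocked into endogenous HLA-B as interferon-induced MHC class I level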
Procedure, shortened: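 Compounds […] were added to CRISPR-engineered HLA-B-HiBiT C25cl48 human myoblasts with 4.0 ng/ml IFN-beta. After 24 hrs at 37 C, cells were lysed and HiBiT luminescence measured.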

[2] = qHTS for inhibitors of adenylyl cyclases using a fission yeast platform: a pilot screen against the NCATS LOPAC library (AID 1347410)
Procedure, shortened: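 GFP from fbp1-GFP reporter, read by Acumen laser cytometry, indicates AC inhibition in fission yeast expressing AC9, GNAS and PDE4D2. Cells grown 18 h in the dark at 30C with compounds, final up to 57 uM.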

[3] = qHTS to identify inhibitors of the type 1 interferon - major histocompatibility complex class I in skeletal muscle: primary screen against the NCATS Mechanism Interrogation Plate v5.0 (MIPE) Libary (AID 1347411); further: nearly all actives have a fitted effect of over 65% in size; further: potency means the concentration at half of the fitted maximal effect
Procedure, shortened: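 IFN-beta-driven (4 ng/ml) HLA-B-HiBit expression in CRISPR-tagged C25cl48 myoblasts; compounds 11-pt, 1:3, max 46 uM, 24 hr exposure; lytic NanoLuc complementation luminescence.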

[4] = molecular target: Protein phosphatase 1D (Homo sapiens) (UniProt O15297); assay: RapidFire Mass Spectrometry qHTS Assay for Modulators of WT P53-Induced Phosphatase 1 (WIP1) (AID 1347424); further: series mostly up to about 63 µM
Protein phosphatase 1D (Homo sapiens), sequence (O15297 whole entry, looked up): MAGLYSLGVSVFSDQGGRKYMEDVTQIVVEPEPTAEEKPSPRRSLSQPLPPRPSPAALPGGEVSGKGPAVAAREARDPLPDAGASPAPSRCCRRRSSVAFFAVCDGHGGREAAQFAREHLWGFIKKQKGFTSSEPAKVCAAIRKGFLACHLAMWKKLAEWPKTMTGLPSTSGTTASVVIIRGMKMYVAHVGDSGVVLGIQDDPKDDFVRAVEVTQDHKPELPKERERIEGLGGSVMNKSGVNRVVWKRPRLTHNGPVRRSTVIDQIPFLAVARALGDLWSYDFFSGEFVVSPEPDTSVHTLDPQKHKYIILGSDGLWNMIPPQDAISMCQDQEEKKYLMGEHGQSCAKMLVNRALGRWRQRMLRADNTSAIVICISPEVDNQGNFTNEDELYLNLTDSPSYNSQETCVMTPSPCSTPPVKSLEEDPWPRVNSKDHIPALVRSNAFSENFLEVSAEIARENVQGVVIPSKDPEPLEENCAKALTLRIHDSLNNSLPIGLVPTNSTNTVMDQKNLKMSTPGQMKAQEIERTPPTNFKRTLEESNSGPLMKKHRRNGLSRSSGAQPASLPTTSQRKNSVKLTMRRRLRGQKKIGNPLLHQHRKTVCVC
Procedure, shortened: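 RapidFire MS readout of dephosphorylated VEPPL-S-QETFS product, with 1 uM isotope-labelled peptide standard. Reaction: 10 nM WIP1, 2 uM phosphopeptide substrate, 5 min, room temperature, after 1 h compound preincubation; stopped with 0.5% formic acid.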

[5] = molecular target: Protein phosphatase 1D (Homo sapiens) (UniProt O15297); assay: Rhodamine-PBP qHTS Assay for Modulators of WT P53-Induced Phosphatase 1 (WIP1) (AID 1347425)
Procedure, shortened: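 The read-out is the change in Rhodamine-PBP fluorescence (f1 - f0, ex 525/em 598 nm) as Pi is released, read each minute for 11 min. Final reaction: 5 nM WIP1, 10 uM phosphopeptide VEPPL-pS-QETFS, 10 uM Rh-PBP, 50 mM Tris-HCl pH 7.5, 30 mM MgCl2. Compound was preincubated with enzyme for 1 hour at room temperature.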

[6] = Validation qHTS assay for inhibitors of Activation Induced Cytidine Deaminase (AID): UDG Counterscreen signal (AID 1347427)
Procedure, shortened: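 Fluorescence at 560 nm excitation, 665 nm emission reports UDG signal after 250 mM NaOH (2x) addition and 30 min. Enzymes (AID 1 uM, UDG 2 U/mL, at 4/3x) preincubated 10 min with compound, then 4 h with 4x 250 nM DJC20/DJC23 substrate at room temperature.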

[7] = molecular target: Single-stranded DNA cytosine deaminase (Homo sapiens) (UniProt Q9GZX7); assay: Validation qHTS assay for inhibitors of Activation Induced Cytidine Deaminase (AID): AID signal (AID 1347429)
Single-stranded DNA cytosine deaminase (Homo sapiens), sequence (Q9GZX7 whole entry, looked up): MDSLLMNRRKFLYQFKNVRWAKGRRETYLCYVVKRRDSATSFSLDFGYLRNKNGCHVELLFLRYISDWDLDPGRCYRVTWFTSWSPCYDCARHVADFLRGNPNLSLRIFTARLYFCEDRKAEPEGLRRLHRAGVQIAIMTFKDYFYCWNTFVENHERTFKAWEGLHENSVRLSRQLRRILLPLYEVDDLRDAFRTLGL
Procedure, shortened: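 Compounds (up to 114 uM final) are tested against AID plus UDG using DJC20/DJC23 FRET substrate. Reactions incubate 4 hr at room temperature, receive NaOH for 30 min, and are read at Ex 540/Em 590 nm.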

[8] = Primary qHTS for inhibitors of La Crosse Virus (LACV) - induced cell death in SH-SY5Y cells (AID 1508616);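 further: top concentration of the series differs between compounds; higher means more rescue of cells from virus-induced death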
Procedure, shortened: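 Screening measures cell viability in LACV-infected SH-SY5Y cultures. Compound was added before virus (0.01 MOI), and ATP was detected by luminescence 6 days later.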

[9] = molecular target: Calcium and integrin-binding protein 1 (Homo sapiens) (UniProt Q99828); assay: Validation qHTS for Identification of Calcium Integrin Binding protein 1 (CIB1) Competitor (AID 1508618)
Calcium and integrin-binding protein 1 (Homo sapiens), sequence (Q99828 whole entry, looked up): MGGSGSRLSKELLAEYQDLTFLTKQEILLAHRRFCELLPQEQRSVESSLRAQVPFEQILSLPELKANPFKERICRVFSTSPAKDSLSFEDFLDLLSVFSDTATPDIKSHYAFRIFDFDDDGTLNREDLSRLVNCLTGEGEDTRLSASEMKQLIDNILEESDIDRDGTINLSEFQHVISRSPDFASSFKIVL
Procedure, shortened: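 CIB1-GST (1 uM final) incubated 15 min at room temperature with compounds (up to 114 uM), then FITC-labelled alphaIIb peptide (100 nM) added. FP read (Ex 480/Em 540) after 15 min, pH 7.4 buffer containing 5 mM CaCl2.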

[10] = molecular target: Calcium and integrin-binding protein 1 (Homo sapiens) (UniProt Q99828); assay: Primary qHTS for Identification of Calcium Integrin Binding Protein 1 (CIB1) Competitor (AID 1508620);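 further: GST tagged CIB1 binding a fluorescein labelled alphaIIb integrin peptide tracer; top concentration of the series differs between compounds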
Procedure, shortened: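 Fluorescence polarization competition: GST-tagged CIB1 (1 uM final) preincubated with compound 15 min at room temperature, then FITC-labelled alphaIIb peptide (100 nM final) added. After 15 min at room temperature, polarization read at Ex 480/Em 540.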

[11] = Primary qHTS for small molecule stabilizers of the endoplasmic reticulum resident proteome: Secreted ER Calcium Modulated Protein (SERCaMP) assay (AID 1508630)
Procedure, shortened: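 The SH-SY5Y reporter protocol was run at 3 concentrations up to 38.3 uM (primary) or 11 concentrations (follow-up): 16 h compound, 100 nM thapsigargin for 4 h, then extracellular luciferase luminescence.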

[12] = molecular target: Cytochrome P450 2D6 (Homo sapiens) (UniProt P10635); assay: Cytochrome P450 family 2 subfamily D member 6 (CYP2D6) small molecule antagonists: luciferase biochemical (cell-free) qHTS assay (AID 1645840; active means well fitted curve in the direction sought with a large enough effect in the repeat runs; an effect the other way counts as inactive or inconclusive; further: nearly all actives have a fitted effect of over 55% in size; further: potency means the concentration at half of the fitted maximal effect)
Cytochrome P450 2D6 (Homo sapiens), sequence (P10635 whole entry, looked up): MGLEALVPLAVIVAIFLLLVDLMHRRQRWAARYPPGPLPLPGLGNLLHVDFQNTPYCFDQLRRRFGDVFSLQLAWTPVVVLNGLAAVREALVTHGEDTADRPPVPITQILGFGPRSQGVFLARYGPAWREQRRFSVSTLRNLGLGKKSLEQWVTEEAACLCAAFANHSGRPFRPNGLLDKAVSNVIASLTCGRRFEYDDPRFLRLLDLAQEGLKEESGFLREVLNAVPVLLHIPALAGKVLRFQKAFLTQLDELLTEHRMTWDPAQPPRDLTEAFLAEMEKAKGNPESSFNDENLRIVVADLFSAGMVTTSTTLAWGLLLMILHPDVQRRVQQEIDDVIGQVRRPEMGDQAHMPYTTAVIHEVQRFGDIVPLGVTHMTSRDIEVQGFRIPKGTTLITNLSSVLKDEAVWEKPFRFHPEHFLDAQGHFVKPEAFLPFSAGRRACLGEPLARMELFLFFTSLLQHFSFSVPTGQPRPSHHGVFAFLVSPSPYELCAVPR
Procedure, shortened: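 P450-Glo CYP2D6 system: proluciferin substrate converted by enzyme to luciferin, read by luminescence proportional to activity. Enzyme-substrate mix with compound 10 min at room temperature, then NADPH regeneration 1 h before detection reagent.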

[13] = A High-Content qHTS Against Drug Library for the Identification of Small Molecules that Inhibit DYT1 Early Onset Primary Dystonia-Associated Cell Pathology (AID 1645839; calls by dose curve; further: series mostly up to about 46 µM)
Procedure, shortened: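 Cells were seeded and left for 24 h, then dosed with compound alongside tetracycline induction of mutant EGFP-TorsinA. They were incubated for 48 h, fixed in 4% paraformaldehyde, permeabilized and imaged for mislocalization (%pathology) and cell count.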

[14] = qHTS to identify inhibitors of the type 1 interferon - major histocompatibility complex class I in skeletal muscle: primary screen against the NCATS LOPAC collection (AID 1347405);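 further: human myoblasts with HiBiT tag on endogenous HLA-B stimulated by IFN-beta; lytic HiBiT luminescence reporting HLA-B protein level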; further: potency means the concentration at half of the fitted maximal effect
Procedure, shortened: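 IFN-beta-stimulated (4 ng/ml) HLA-B HiBiT knock-in myoblasts, compound-treated 24 hrs up to 46 uM final; signal via LgBiT complementation and furimazine luminescence.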

[15] = Counterscreen qHTS for small molecule stabilizers of the endoplasmic reticulum resident proteome: GLuc-NoTag assay (AID 1508627); further: potency means the concentration at half of the fitted maximal effect
Procedure, shortened: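 Counterscreen line: SH-SY5Y-GLuc-NoTag. Seed, 5 h; compound, 19 h; thapsigargin 100 nM, 4 h; 37C/5% CO2. Readout: secreted GLuc luminescence, coelenterazine 0.07x final, no lysis.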

[16] = Confirmatory qHTS for small molecule stabilizers of the endoplasmic reticulum resident proteome: Secreted ER Calcium Modulated Protein (SERCaMP) assay (AID 1508628); further: nearly all actives have a fitted effect of over 40% in size; further: potency means the concentration at half of the fitted maximal effect
Procedure, shortened: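 GLuc-SERCaMP-expressing SH-SY5Y cells, pretreated 16 h with compound, are challenged with thapsigargin to empty ER calcium stores; after 4 h, coelenterazine is added directly to the medium and luminescence is imaged.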

Measured: Potency

CC#C[C@]1(O)CC[C@H]2[C@@H]3CCC4=CC(=O)CCC4=C3[C@@H](c3ccc(N(C)C)cc3)C[C@@]21C
not listed: [12] | [13] | [14] | [15] | [16]
inactive: all other assays above

Clc1ccccc1C(c1ccccc1)(c1ccccc1)n1ccnc1
inactive: [2] | [4] | [5] | [6] | [7] | [8] | [10]
active: [12] 9.77 µM

Cc1ccccc1N1C(=O)c2cc(S(N)(=O)=O)c(Cl)cc2NC1C (centres undefined)
not listed: [2] | [9] | [14] | [15] | [16]
inactive: all other assays above

O=c1c(-c2ccc(O)cc2)coc2cc(O)cc(O)c12
active: [14] 17.8 µM | [3] 9.51 µM
not listed: [1] | [12] | [15] | [16]
inactive: all other assays above

O=c1c(O)c(-c2ccc(O)c(O)c2)oc2cc(O)cc(O)c12
not listed: [5] | [9] | [12] | [13] | [14] | [16]
inactive: all other assays above

Cn1c(=O)c2c(ncn2C)n(C)c1=O
not listed: [1] | [2] | [3] | [9] | [10] | [14]
inactive: all other assays above

Cn1c(=O)c2[nH]cnc2n(C)c1=O
inactive: [4] | [5] | [8] | [9] | [10] | [11] | [13] | [12]

CS(=O)(=O)CCNCc1ccc(-c2ccc3ncnc(Nc4ccc(OCc5cccc(F)c5)c(Cl)c4)c3c2)o1
inactive: [4] | [5] | [8] | [10] | [16] | [11]
active: [3] 33 µM

CCCCc1oc2ccccc2c1C(=O)c1cc(I)c(OCCN(CC)CC)c(I)c1
not listed: [3] | [12] | [13] | [14]
inactive: all other assays above

CC(=O)OCC(CCn1cnc2cnc(N)nc21)COC(C)=O
not listed: [1] | [6] | [7] | [15] | [16]
inactive: all other assays above

CS(=O)(=O)Nc1ccc([N+](=O)[O-])cc1Oc1ccccc1
not listed: [3] | [9] | [10] | [14] | [15] | [16]
inactive: all other assays above

Cc1cn([C@H]2C[C@H](N=[N+]=[N-])[C@@H](CO)O2)c(=O)[nH]c1=O
inactive: [4] | [5] | [8] | [10] | [11] | [13] | [12]

COc1cc2nc(N3CCN(C(=O)C4COc5ccccc5O4)CC3)nc(N)c2cc1OC (centres undefined)
not listed: [1] | [3] | [13] | [15] | [16]
inactive: all other assays above

O=C(C1CCCCC1)N1CC(=O)N2CCc3ccccc3C2C1 (centres undefined)
inactive: [4] | [5] | [8] | [9] | [10] | [11] | [13]

CCC1(c2ccccc2)C(=O)NCNC1=O
inactive: [4] | [5] | [8] | [9] | [10] | [11] | [13] | [12]

Cc1ccc(-c2cc(C(F)(F)F)nn2-c2ccc(S(N)(=O)=O)cc2)cc1
inactive: [14] | [1] | [2] | [8] | [9] | [10] | [11]
active: [12] 13.8 µM

CC(COc1ccccc1)N(CCCl)Cc1ccccc1 (centres undefined)
active: [12] 0.723 µM
not listed: [2] | [9] | [14] | [15] | [16]
inactive: all other assays above

CC(C)Cc1ccc(C(C)C(=O)O)cc1 (centres undefined)
inactive: [2] | [4] | [5] | [8] | [11] | [13] | [12]

COC(=O)Nc1nc2ccc(C(=O)c3cccs3)cc2[nH]1
not listed: [3] | [8] | [14] | [15] | [16]
inactive: all other assays above

COc1ccc(CCN(C)CCCC(C#N)(c2ccc(OC)c(OC)c2)C(C)C)cc1OC (centres undefined)
inactive: [2] | [4] | [5] | [15] | [11] | [12]
active: [16] 20 µM

O=C1Cc2cc(CCN3CCN(c4nsc5ccccc45)CC3)c(Cl)cc2N1
active: [12] 9.77 µM
not listed: [3] | [13] | [14] | [15] | [16]
inactive: all other assays above

CN(C)C(=N)N=C(N)N
inactive: [1] | [4] | [5] | [8] | [10] | [13]

O=C(Nc1ccc([N+](=O)[O-])cc1Cl)c1cc(Cl)ccc1O
active: [15] 3.98 µM | [12] 13.5 µM
not listed: [9] | [13] | [14]
inactive: all other assays above

CC1(C)O[C@H]2CC(=O)OC[C@]23[C@H]2CC[C@@]4(C)[C@H](c5ccoc5)OC(=O)[C@H]5O[C@]54[C@]2(C)C(=O)C[C@@H]13
inactive: [1] | [4] | [5] | [10] | [11] | [13] | [12]

CC1(CN2CCC(n3c(=O)[nH]c4ccccc43)CC2)OCc2ccccc2-n2cccc21 (centres undefined)
inactive: [1] | [3] | [4] | [5] | [8] | [10] | [11]
active: [12] 1.38 µM

C[C@@H]1CC(=O)NN=C1c1ccc(NN=C(C#N)C#N)cc1
active: [3] 18.6 µM | [15] 14.1 µM and 28.2 µM | [16] 15.8 µM
inactive: [1] | [4] | [8] | [10] | [11] | [13] | [12]

COc1cc2c(c(OC)c1OC)-c1ccc(OC)c(=O)cc1[C@@H](NC(C)=O)CC2
not listed: [3] | [14] | [15] | [16]
inactive: all other assays above
